Data taken from PubChem BioAssay.
Where “and” joins values, the source holds several entries; their conditions need not be identical. Equal values may be shown once.

Assay: reversal of MRP1-mediated doxorubicin resistance, pilot screen, H69AR cells, doxorubicin co-treatment (AID 601)
Details: H69AR cells, CellTiter-Glo, 72 h; compound alone cytotoxicity; at 10 µM

| SMILES | viability |
| --- | --- |
| CC(=O)Nc1ccc(S(=O)(=O)n2nc(C)cc2C)cc1 | 105% |
| CCOC(=O)CSc1nnc(Cn2nnc(-c3ccccc3)n2)n1CC | 90.7% |
| O=C(Nc1ccccc1C(=O)N1CCCCCC1)c1cccc(S(=O)(=O)N2CCOCC2)c1 | 95.5% |
| Cc1ccc(-c2cc(C(=O)NCc3ccc4c(c3)OCO4)no2)cc1 | 90.8% |
| CCOC(=O)c1cc(C)sc1N1C(=O)C2C3C=CC(C3)C2C1=O (stereo not given) | 98.7% |
| Cc1ccc(-c2nc(CS(=O)CC(=O)NCCN(CC(C)C)CC(C)C)c(C)o2)cc1 (stereo not given) | 103% |
| CCN(CC)S(=O)(=O)N1CCC(C(=O)NC2CCCc3ccccc32)CC1 (stereo not given) | 90.5% |
| COc1ccc(OC)c(Nc2cc(-c3ccccc3)nc(N)n2)c1 | 30.7% |
| O=c1ccc(S(=O)(=O)N2CCC(Cc3ccccc3)CC2)c[nH]1 | 95.3% |
| CN(C)S(=O)(=O)c1ccc(Oc2ccc(S(=O)(=O)N(C)C)cc2)cc1 | 93.8% |
| COc1ccc2c(c1OC)C(=O)OC2C1c2c(cc3c(c2OC)OCO3)CCN1C (stereo not given) | 51.7% and 73.8% |
| c1ccc(-c2cn3c4c(sc3n2)CCCC4)cc1 | 39.9% |
| Oc1ccc2[nH]cnc2c1CN1CCCCC1 | 99.7% |
| CCCCOc1cc(=O)[nH]c(=O)[nH]1 | 102% |
| COc1cc(-c2nn3c(-c4cccnc4)nnc3s2)cc(OC)c1OC | 92.6% |
| CCS(=O)(=O)Nc1ccc(C(=O)CC2(O)C(=O)Nc3ccccc32)cc1 (stereo not given) | 89.5% |
| Cn1c(=O)c2[nH]c(NCC3CCCO3)nc2n(-c2ccccc2)c1=O (stereo not given) | 102% |
| Cc1cccc(OCCCC(=O)O)c1 | 89.4% |
| Cc1cccc2cc(CN(CC3CCCO3)C(=O)c3cnccn3)c(=O)[nH]c12 (stereo not given) | 85.1% |
| COCCCNC(=O)C(Cc1ccccc1)NS(=O)(=O)c1ccc2c(c1)c(=O)n(C)c(=O)n2C (stereo not given) | 89.2% |
